# The list is not random: actives were taken first. Their share in the collection is about 21%.
# ClpP mod: qHTS Assay for Activators of ClpP; ATP-dependent Clp protease proteolytic subunit (Bacillus subtilis (strain 168)), P80244; purified B. subtilis ClpP, FRET peptide cleavage, 20 min; Potency, µM (titrated, usually from 57.5 µM); 340,000 compounds, 1.9% hits; AID 651965, 2013; active means well fitted falling curve with a large enough effect; inconclusive means small, poorly fitted or top-dose-only effect; inactive means no such curve, though single readings can be large or run the other way; further: the source files actives as falling curves though it sought activators and does not explain the sign; nearly all actives have a fitted effect of over 65% in size
#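 Purified B. subtilis ClpP, 10 microg/mL final in Tris/HCl pH8 with KCl, BSA, glycerol and Tween-20, cleaved an Abz/nitrotyrosine-quenched decapeptide. Fluorescence (ex 320, em 430) was read at 0 and 20 min at room temperature. Delta was normalized to 5.8 microM ADEP and DMSO/no-enzyme controls.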
# D3 ag: D3 dopamine receptor (human) agonism. 410,000 compounds, 0.58% hits. max activation, %. D3R DiscoveRx beta-arrestin cells, luminescence, 90 min. P35462; in the data active means max activation above about 30%
# Target sequence (P35462 whole entry, looked up): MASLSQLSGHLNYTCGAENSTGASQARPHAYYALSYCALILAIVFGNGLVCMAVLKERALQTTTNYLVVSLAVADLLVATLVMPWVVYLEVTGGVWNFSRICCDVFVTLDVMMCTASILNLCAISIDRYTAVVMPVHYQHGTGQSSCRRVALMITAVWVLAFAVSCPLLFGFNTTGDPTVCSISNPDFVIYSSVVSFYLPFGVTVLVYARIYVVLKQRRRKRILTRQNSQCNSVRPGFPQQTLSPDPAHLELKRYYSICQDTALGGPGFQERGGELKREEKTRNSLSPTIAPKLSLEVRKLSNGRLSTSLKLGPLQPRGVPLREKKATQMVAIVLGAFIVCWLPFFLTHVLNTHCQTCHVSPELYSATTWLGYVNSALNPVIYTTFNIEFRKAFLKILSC
#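 Agonist-mode cell screen: cells plated at 1500/well and incubated overnight at 37 °C, then exposed to library compounds for 90 min at 37 °C. Detection reagent was added for 30–60 min at room temperature, and luminescence was read.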
# IL1B secr inh: blocks inflammasome-driven IL-1 beta release; THP-1 LPS/ATP IL-1B secretion, AlphaLISA, 16 h; stronger effect = lower value; activity change, % at 57.5 µM; 360,000 compounds, 4.7% hits; in the data active means activity change below about -50%; inconclusive means mostly about -30% to -49%
#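 THP-1 cells pretreated 1 hr with compounds (up to 57.5 uM final), then stimulated with LPS (250 ng/mL final) plus ATP (1.25 mM final); secreted IL-1B measured by AlphaLISA after 16 hr, decreased signal indicating inhibition.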
# DRD3 antagonist: D3 dopamine receptor (human) antagonism. D3R cells, DiscoveRx beta-arrestin luminescence, antagonist mode; stronger effect = lower value. max response, negative = inhibition, %. 360,000 compounds, 2.5% hits. P35462; in the data active means max response below about -50%; inconclusive means no clear call, values can overlap the other calls
#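 Cells plated overnight at 1500 cells/well, then exposed to library compounds with dopamine controls for 90 minutes at 37 degrees C. DiscoveRx reagent added for 30–60 minutes at room temperature; luminescence read, quantitative HTS format.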
# DT40 TDP1 no CPT: qHTS for Inhibitors of human tyrosyl-DNA phosphodiesterase 1 (TDP1): qHTS in cells in absence of CPT. DT40 Tdp1-/- hTDP1 cells, no CPT, ATP luminescence, 48 h. 420,000 compounds, 15% hits. Potency, µM (series often up to 46.2 µM), hits mostly inhibitors; further: nearly all actives have a fitted effect of over 55% in size
#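 No-CPT arm: Tdp1-/-;hTDP1 DT40 cells (400/well) plus compounds, incubated ≥48 hr at 37 °C. Readout CellTiter-Glo luminescence.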
# DT40 TDP1 CPT: growth inhibition of DT40 Tdp1-/-;hTDP1 cells with camptothecin (screen for TDP1 inhibitors) | chicken DT40 Tdp1-/-;hTDP1 cells + 20 nM CPT, ATP luminescence, 48 h | Potency, µM (titrated, usually from 46.2 µM), hits mostly inhibitors | 420,000 compounds, 12% hits | AID 686979; further: nearly all actives have a fitted effect of over 55% in size
#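 Chicken DT40 Tdp1-/- cells complemented with human TDP1, 400 cells/well, exposed to compounds plus 20 nM camptothecin for at least 48 h at 37 C; viability read as ATP content by CellTiter-Glo luminescence.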
# Numbers stand for hits; i = inactive; ? = inconclusive; nt = no result given; [ ] = remark or other dose. Unless noted, the call rests on the fitted dose curve; in most records, active means well fitted inhibition curve with a large enough effect; inconclusive means small, poorly fitted or top-dose-only effect; inactive means flat fitted curve, though single readings scatter.
SMILES,ClpP mod,D3 ag,IL1B secr inh,DRD3 antagonist,DT40 TDP1 no CPT,DT40 TDP1 CPT
C/C(=N\NC(=O)COc1ccccc1-c1ccccc1)c1ccc(O)cc1O,i,i,i,i,?,21µM
CC(=O)c1cc(-c2ccccc2)n(CC(=O)Nc2cccc(C)c2)c1C,i,i,i,i,15µM,18µM
O=C(CC[C@H]1O[C@@H](n2ccc(=O)[nH]c2=O)[C@H](O)[C@@H]1O)N[C@H](Cc1ccccc1)C(=O)NCc1ccc2c(c1)OCO2,i,i,i,i,i,i
Cn1c(=O)c2c(-c3ccccc3Br)n(C(C)(C)C)cc2n(C)c1=O,i,i,nt,nt,12µM,16µM
O=C(OCCN1C(=O)c2cccc3c(N4CCOCC4)ccc(c23)C1=O)c1ccc(Cl)cc1,i,i,i,i,1.6µM,2.1µM
CCCN(CCC)S(=O)(=O)c1ccc(Cl)c(OC)c1,nt,i,i,i,13µM,?
O=C(Nc1ccccc1)Nc1ccc2nnsc2c1,i,i,-95.1,i,16.4µM,20.6µM
CN1NC(c2ccccc2)NN(C)C1=O,i,i,i,i,i,18.4µM
NC(=O)C1CCN(c2nc(-c3ccccc3)nc3c2oc2ccccc23)CC1,i,i,-71,i,?,?
CCN(CC)S(=O)(=O)c1ccc(OCCNS(C)(=O)=O)cc1,nt,i,i,i,16µM,6.5µM
COC(=O)C1=CN(c2ccc(N3CCOCC3)cc2)C(N)=C(C#N)C1c1cccc(OC)c1OC (configuration not stated),i,i,i,i,?,i
CCc1ccc(-c2nn(CC(=O)NC3CCCC3)c3c2cnc2ccc(F)cc23)cc1,i,i,nt,nt,i,i
CC(=O)Nc1ccc(NC(=O)CN2CCN(c3ccccn3)CC2)cc1,i,i,i,i,i,i
Cc1ccc(CCNC(=O)c2ccc(Nc3nc4ccccc4n4nnnc34)cc2)cc1,?,i,nt,nt,18µM,?
O=C(Nc1ccc2c(c1)OCO2)c1ccc([N+](=O)[O-])cc1[N+](=O)[O-],nt,i,i,i,?,?
Oc1ccccc1N=Cc1sc2ccccc2c1Cl,i,i,i,i,18.4µM,?
Cc1[nH]c2c(Cl)cccc2c(=O)c1CN1CCCC1,i,i,i,-65.3,i,i
CCOc1ncccc1C(=O)NNC(=O)c1cccc(S(=O)(=O)N2CCOCC2)c1,i,i,i,i,i,i
O=C(CN1CCN(S(=O)(=O)N2CCCCC2)CC1)Nc1ccc(Br)cc1,?,i,i,i,16µM,?
COc1ccc(CNC(C)(C)C)cc1Cl,i,i,i,i,i,i
COc1cc(SC)ccc1C(=O)NCCc1c[nH]c2ccccc12,i,i,-65,i,?,?
CCCCOc1cccc(OCC(=O)Nc2nc3ccccc3[nH]2)c1,i,i,i,i,?,21µM
Cc1ccc(NS(=O)(=O)c2ccc(NC(=O)C3CCCO3)cc2)cc1 (configuration not stated),32µM,i,i,i,12µM,?
Cc1cccc(N2CCN(C(=O)COc3ccc4c(c3)CCC4)CC2C)c1 (configuration not stated),i,i,i,i,?,?
COc1ccc(CNC(=O)O[C@@H]2C[C@H]3C(=O)N(c4ccccc4)C(=O)[C@H]3[C@@]3(CN(S(=O)(=O)c4ccc(C)cc4)C[C@H]3C)[C@@H]2O)cc1OC,i,i,-64,i,26µM,?
COc1ccc(OC)c(/C=C2\SC(N3CCCC(C)C3)=NC2=O)c1 (configuration not stated),i,i,-59,i,21µM,16µM

# Assay outcomes from PubChem BioAssay.
